# Test results published in PubChem BioAssay AID651965 (National Center for Advancing Translational Sciences (NCATS), 2013).
# The campaign covered roughly 340,000 compounds. About 6,400 (1.9%) were called active. Not shown: some 4% with an inconclusive outcome. This is one part of a sample in which actives are shown more often than they occur. Calls come from the whole dose curve; as a rule, active = well fitted falling curve with a large enough effect; inconclusive = small, poorly fitted or top-dose-only effect; inactive = no such curve, though single readings can be large or run the other way.
# Target: ATP-dependent Clp protease proteolytic subunit (Bacillus subtilis (strain 168)) (UniProt P80244)
# Experiment: qHTS Assay for Activators of ClpP; note: the source files actives as falling curves though it sought activators and does not explain the sign; nearly all actives have a fitted effect of over 65% in size
# Settings: purified B. subtilis ClpP, FRET peptide cleavage, 20 min; series mostly up to 57.5 µM; activity change, negative = active: at the top concentration
# Description: The Clp protease proteolytic subunit (ClpP) is the core unit of the Clp complex belonging to the peptidase family S14 that hydrolyzes protein into small peptides in the presence of ATP and magnesium. It is ubiquitously expressed and is the major protease in bacteria. […] Unlike common antibiotics that simply interfere with the essential enzyme activity, ADEP binding activates the ClpP core in the absence of the regulatory Clp-ATPases leading to uncontrolled proteolysis and eventually cell death. Activators binding to the docking site on ClpP can also block formation of the ClpXP and ClpA/C-P holoenzyme complexes interfering with the normal biological functions of ClpP and thus have the potential to become new anti-microbials.
# To identify activators of ClpP, a FRET based quenching reversal assay was developed using a purified B. subtilis ClpP and a decapeptide substrate (FRET-FV). The FRET-FV is tagged with a fluorescent molecule amino benzoic acid (donor) at the N-terminus and a nitrotyrosine quencher (acceptor) at the C-terminus. FRET-FV cleaves upon activation of ClpP with ADEP treatement and reverses the quenching effect of the nitrotyrosine causing an increase in fluorescence emission signal at 430nm. This assay was used to screen the Molecular Libraries Small Molecule Repository (MLSMR).
# NIH Molecular Libraries Probe Production Centers Network [MLPCN]
# NIH Chemical Genomics Center [NCGC]
# Assay Submitter (PI): Michael Maurizi, National Cancer Institute
# Two and a half microL/well of purified enzyme solution (final concentrations 10 microg/mL B. subtilis ClpP in 100 mM Tris/HCl pH8, 100 mM KCl, 0.05% low protease BSA, 2.5% glycerol, 0.01% Tween-20 buffer) was dispensed into 1536-well assay plates (Greiner, black solid, medium-binding plates) with Aurora Discovery BioRAPTR Flying Reagent Dispenser (FRD, Beckton-Dickenson). Compound solution (23 nL) was transferred to the assay plate using Kalypsys pin tool equipped with a 1536-pin tool. […] FRET signals at time 0 and after 20 min room temperature incubation were obtained using the PerkinElmer Envision plate reader with 320nm excitation and 430nm emission filters. Delta FRET value (Time 20 - Time 0) was calculated and normalized to the delta FRET value of positive control ADEP (5.8 microM final concentration) and negative control DMSO and no enzyme wells.
# ATP-dependent Clp protease proteolytic subunit (Bacillus subtilis (strain 168)), sequence (P80244 whole entry, looked up): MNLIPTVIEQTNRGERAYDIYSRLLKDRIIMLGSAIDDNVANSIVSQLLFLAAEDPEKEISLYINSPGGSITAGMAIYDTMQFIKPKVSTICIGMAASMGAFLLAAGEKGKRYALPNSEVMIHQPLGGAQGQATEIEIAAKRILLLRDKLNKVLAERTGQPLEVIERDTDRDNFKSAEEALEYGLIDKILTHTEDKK
SMILES,"activity change, negative = active",Potency
CC1(C(=O)NS(=O)(=O)c2ccc(C#N)cc2)CCN1C(=O)c1ccc(C2CCCCC2)cc1 (configuration not stated),-4.45% (inactive),
OC(c1ccccc1)(c1ccccc1)C1CCN(CCCOc2ccccc2)CC1,-0.0496% (inactive),
O=C(NCc1ccc(F)cc1)c1ccc2nc(N3CCCCC3)sc2c1,,35.5 µM (active)
CN1OC[C@@H]2CN(S(=O)(=O)c3cccc4ccccc34)[C@H](c3ccc(N4CCCCC4)cc3)C[C@@H]21,-4.18% (inactive),
Cc1ccc(-c2cnc(NCc3ccc(C(C)C)cc3)n2C)cc1,,28.2 µM (active)
CSc1ccc(CN2CCC2(C)C(=O)Nc2ccc(C)c(O)c2)cc1 (configuration not stated),0.771% (inactive),
CCSc1nc(-c2ccc(OC)cc2)cc(-c2ccc(OC)cc2)c1C#N,,22.4 µM (active)
CCOC(=O)CSc1nnc(CNC(=O)c2cccs2)n1-c1cc(OC)ccc1OC,-0.328% (inactive),
O=[N+]([O-])c1cc(C(F)(F)F)ccc1NN=C1CCCC1,,31.6 µM (active)
O=C(NCc1ccccn1)[C@@H]1CCCN1C(=O)[C@@H]1CCCN1C(=O)c1ccccc1,2.16% (inactive),
CCOc1ccccc1Nc1ccc(C(=O)O)cc1[N+](=O)[O-],-0.992% (inactive),
Nc1ccc(/C=C/c2ccnc3ccccc23)c([N+](=O)[O-])c1,0.526% (inactive),
CC(C)(C)NC(=O)C(CCc1ccccc1)n1c(=O)c(-c2ccccc2)nc2ccccc21 (configuration not stated),-29.6% (inactive),
COc1ccc(C(=O)N2CCCCC2c2cc(C(=O)Nc3ccccc3)no2)cc1 (configuration not stated),-1.69% (inactive),
COc1ccccc1-c1cc2nc(NCc3cccc(Cl)c3)ccn2n1,4.4% (inactive),
O=c1cc(CN2CCCCCCC2)c2c(ccc3ccccc32)o1,5.01% (inactive),
FC(F)(F)COc1nc(N2CCCCC2)nc(N2CCNCC2)n1,0.515% (inactive),
Cc1ccccc1OCC(=O)Nc1ccc(S(=O)(=O)N2CCOCC2)cc1,-1.93% (inactive),
COc1ccc(C(=O)C(OP(=O)(OC)OC)c2ccccc2OC)cc1 (configuration not stated),-1.26% (inactive),
CN(C)CCCNC(=O)c1ccc2[nH]c3ccccc3c2c1,,12.6 µM (active)
COc1ccccc1CNC(=O)c1cc(-c2cc(F)ccc2OC)n[nH]1,-5.92% (inactive),
CCCCCn1c(=O)[nH]c2cc(C(=O)NCCN(C)CCCC)ccc2c1=O,-22.5% (inactive),
CCCc1cc(=O)oc2c(C)c(OCC(=O)Nc3ccccn3)ccc12,4% (inactive),
COC(=O)c1c(NC(=O)c2cccs2)sc2c1CCCC2,,35.5 µM (active)

SMILES,"activity change, negative = active",Potency
CN(CC(=O)NCCc1ccccn1)S(=O)(=O)c1ccc(Cl)cc1,-0.111% (inactive),
COc1ccc(-c2nc3cc(C)ccn3c2NC2CCCCC2)cc1SC1CCCCC1,3.39% (inactive),
Brc1cccc[n+]1Cc1cccc(C[n+]2ccccc2Br)c1,-6.97% (inactive),
Cc1cccc(CNC(=O)c2sc(=O)n(Cc3ccccc3C)c2C)c1,-1.33% (inactive),
COc1ccc(NC(=O)C2Cc3c(-c4ccc5c(c4)OCO5)ccnc3O2)cn1 (configuration not stated),5.38% (inactive),
Cc1c(C)n(Cc2ccc(Cl)cc2)c2ccc(C(=O)NCCc3ccc(S(N)(=O)=O)cc3)cc12,,14.1 µM (active)
CC1(C(=O)NCc2cccc3ccccc23)CCN1Cc1ccc(-c2ccccc2)o1 (configuration not stated),-22.3% (inactive),
O=C(NCc1ccc(F)cc1)c1cc(C2CCCCN2C(=O)c2ccccn2)on1 (configuration not stated),-2.01% (inactive),
O=C(COC(=O)c1ncc(Cl)c(Cl)c1Cl)NNC(=O)c1ccccc1,-0.929% (inactive),
CN(/N=C/c1ccccc1)C(=S)c1ccccc1,-1.22% (inactive),
O=C(OC1CC2CC1[C@H]1CCCCN1C2=O)N1CCOCC1 (some centres not stated),1.07% (inactive),
CC(C)N1C(=O)c2ccccc2NC(=O)C1C(=O)NCc1cccs1 (configuration not stated),-9.21% (inactive),
Cc1sc2c(c1C)c(=O)n(-c1ccccc1)c(=O)n2CC(=O)NCC1CCCO1 (configuration not stated),1.34% (inactive),
O=C(c1cnn2c1NC(=C1CC1)C=C2C(F)F)N1CCc2ccccc2C1,0.979% (inactive),
CCCCc1c(-c2ccc(Br)cc2)ncn1CCc1ccccc1OC,1.63% (inactive),
CN(CCOc1ccccc1)C(=O)c1cc(-c2ccco2)nc2ccccc12,4.34% (inactive),
CCC(=O)Nc1ccc2nc(SCC(=O)N3CCc4ccccc43)sc2c1,7.24% (inactive),
CCN(CCCNC(=O)c1cc2c(=O)n(CC)c3ccccc3c2s1)Cc1ccccc1,,3.55 µM (active)
COc1ccc(CC(N)c2csc(NC(=O)Cc3ccccc3)n2)cc1 (configuration not stated),-0.24% (inactive),
CCN1CCN(C(=O)CN(C)S(=O)(=O)c2ccc(OC)cc2)CC1,1.17% (inactive),
CCCCN(C(=O)c1ccc(C)o1)c1c(N)n(CCCC)c(=O)[nH]c1=O,0.476% (inactive),
CCOC(=O)C1C(C)C(C(C)(C)C)N(S(=O)(=O)c2ccc(C)cc2)C1c1ccccc1 (configuration not stated),0.713% (inactive),
CCOC(=O)[C@]12CCC=C1N(CCC1=CCCCC1)C(=O)[C@H](CC(=O)NCc1ccc(C)o1)C2,0.969% (inactive),
